HT1080NT lethal: qHTS for induction of synthetic lethality in tumor cells producing 2HG: qHTS for the HT-1080-NT fibrosarcoma cell line; HT-1080-NT fibrosarcoma viability, CellTiter-Glo ATP luminescence, 48 h; AID 686970, 2013; 360,000 tested, 1.6% active; Potency, µM (doses to about 46.1 µM), for inactives: top-dose activity, negative = less viability, hits mostly cytotoxic;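 note: NT is the 2HG producing partner of a matched IDH1 knockdown line; 0% = DMSO-treated cells and -100% = media-only wells without cells; nearly all actives have a fitted effect of over 55% in size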
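Viability of the 2HG-overproducing fibrosarcoma line after 48 hours of compound exposure at 37 degrees C was determined by luminescence with CellTiter-Glo, and concentration-effect curves were then fitted and categorized.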
HT1080 IDH1KD tx: qHTS for induction of synthetic lethality in tumor cells producing 2HG: qHTS for the HT-1080-IDH1KD cell line | 360,000 tested, 2% active | Potency, µM (series often up to 46.1 µM), for inactives: at the top dose activity, negative = toxicity, most hits filed as cytotoxic | HT-1080 IDH1 knockdown viability, ATP luminescence, 48 h | AID 686971, 2013;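 note: 0% = DMSO wells and -100% = cell-free medium wells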
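Viability of IDH1-knockdown HT-1080 fibrosarcoma cells was assessed by CellTiter-Glo after 48 h at 37 °C with titrated compound; concentration-effect curves were classified by fit quality and response size.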
ATXN2 expr inh: Primary qHTS for Inhibitors of ATXN expression; HEK-293 ATXN2-luciferase reporter, luminescence, 24 h; Potency, µM (top dose mostly 57 µM), inactives show at the top dose activity change, negative = inhibition, most hits filed as inhibitors; 360,000 tested, 0.72% active; note: % is set by controls: 0 for no effect and ±100 for the full control effect; nearly all actives have a fitted effect of over 55% in size
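qHTS (up to 57 uM final) was run with 24 h compound exposure of reporter cells at 37 °C. Each well was multiplexed: SteadyGlo luminescence measured ATXN2-luciferase expression after a fluorogenic Gly-Phe-AFC viability readout (25 uM final).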
ATXN viability: Viability Counterscreen for Primary qHTS for Inhibitors of ATXN expression; 400,000 tested, 0.49% active; S2 cells (HEK-293 line with an ATXN2-luciferase reporter) viability, CellTiter-Fluor protease fluorescence, 24 h; Potency, µM (series often up to 56.7 µM), actives largely listed as cytotoxic; note: nearly all actives have a fitted effect of over 40% in size
HepG2 tox: qHTS for Inhibitors of TGF-b: Cytotox Counterscreen; HepG2 CAGA-GFP viability, ATP luminescence, 18 h; Potency, µM (highest dose often 46.1 µM), without a hit: at the highest dose activity change, negative = cytotoxicity, usual class: cytotoxic; 410,000 tested, 0.76% active; AID 588856, 2011
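HepG2 CAGA-GFP cells (1000/well, DMEM with 1% FBS) received compound, then TGF-beta at 500 pg/mL final, and were incubated 18 hours at 37 degrees C. Viability was read by CellTiter-Glo luminescence. Media-only wells were set as complete cell-killing and DMSO as no toxicity.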
TGFb SMAD3 inh: qHTS for Inhibitors of TGF-b. AID 588855, 2011. Potency, µM (highest dose often 46.1 µM), for inactives: top-dose activity, negative = inhibition, hits mostly inhibitors. HepG2 CAGA-GFP TGF-b/SMAD3 reporter, GFP fluorescence, 18 h; TGF-beta stimulated, 500 pg/mL final. 410,000 tested, 1.2% active; note: % is set by controls: 0 for no effect and ±100 for the full control effect; nearly all actives have a fitted effect of over 65% in size
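HEPG2 CAGA-GFP reporter cells (1000/well, DMEM with 1% FBS) received compounds, then recombinant TGF-beta at 500 pg/mL final for 18 hours at 37 degrees C. Per-cell GFP summed per well was normalised to unstimulated and stimulated DMSO controls before curve fitting.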
* marks the source's active call; other numbers are inactive results; [ ] = dose if it differs, or a comment. Only some compounds are listed: those with a hit (about 3.8% of all), similar ones and a draw of the others. Calls come from the whole dose curve; as a rule, active = well fitted curve in the direction sought with a large enough effect; inconclusive = small, poorly fitted or top-dose-only effect, or another doubt; inactive = no such curve, though single readings can be large; an effect the other way counts as inactive or inconclusive. Potency is the fitted concentration of half-maximal effect.

`NC[C@H]1O[C@H](O[C@H]2[C@H](O)[C@@H](O[C@H]3O[C@H](CO)[C@@H](O)[C@H](N)[C@H]3O)[C@H](N)C[C@@H]2N)[C@H](N)[C@@H](O)[C@@H]1O` gave ATXN2 expr inh 9%[25.6 µM] and ATXN viability inactive.
`CCCCS(=O)(=O)c1oc(-c2ccc(F)cc2)nc1S(=O)(=O)c1ccccc1` gave HepG2 tox 5.6µM* and TGFb SMAD3 inh 2.8µM*.
COc1cc2c(cc1OC)CN(C(=O)c1cc3ccccc3oc1=O)CC2 was read as HT1080NT lethal inconclusive, HT1080 IDH1KD tx 16µM*, ATXN2 expr inh -9%, ATXN viability inactive, HepG2 tox 2% and TGFb SMAD3 inh inconclusive.
Screening O=[N+]([O-])c1cc(Cl)cc(/C=N/NC(=S)Nc2ccc(S(=O)(=O)N3CCOCC3)cc2)c1O returned HT1080NT lethal inconclusive, HT1080 IDH1KD tx 3.7µM*, ATXN2 expr inh -36%, ATXN viability inconclusive, HepG2 tox -8% and TGFb SMAD3 inh -18%.
For CC(C)CNC(=O)C(=O)Nc1ccc2c(c1)N(S(=O)(=O)c1cccs1)CCC2 the results were HT1080NT lethal -13%, HT1080 IDH1KD tx -7%, ATXN2 expr inh 19%, ATXN viability inactive, HepG2 tox -7% and TGFb SMAD3 inh 18%.
`CCN(c1cccc(C)c1)S(=O)(=O)c1cc(CN2C(=O)c3cccnc3C2=O)ccc1OC` gave HT1080NT lethal -2%, HT1080 IDH1KD tx 9%, ATXN2 expr inh 2%, ATXN viability inactive, HepG2 tox 11µM* and TGFb SMAD3 inh 2%.
For COc1c(CC=C(C)C)cc(C2CC(=O)c3c(O)cc(O)cc3O2)cc1CC=C(C)C (stereo not given) the results were HT1080NT lethal inconclusive, HT1080 IDH1KD tx inconclusive, ATXN2 expr inh inconclusive, HepG2 tox 16µM* and TGFb SMAD3 inh 14µM*.
CC(=O)N1CCN(c2ccc(O)cc2)CC1 was read as ATXN2 expr inh -17% and ATXN viability inactive.
COCc1nnc(NC(=O)c2c(-c3c(Cl)cccc3Cl)noc2C)s1 was read as HT1080NT lethal inconclusive, HT1080 IDH1KD tx 21µM*, ATXN2 expr inh -4%, ATXN viability inconclusive, HepG2 tox -22% and TGFb SMAD3 inh 2%.
For CCCOC(=O)c1ccc(-c2c(C)noc2-c2ccc(OC)cc2O)o1 the results were HT1080NT lethal -35%, HT1080 IDH1KD tx inconclusive, ATXN2 expr inh -17%, ATXN viability inactive, HepG2 tox 13µM* and TGFb SMAD3 inh 16µM*.
`CCN1CCc2c(sc(NC(=O)c3ccc(S(=O)(=O)N(C)C4CCCCC4)cc3)c2C(N)=O)C1` gave ATXN2 expr inh inconclusive, ATXN viability inactive, HepG2 tox 11µM* and TGFb SMAD3 inh inconclusive.
COc1cccc(-c2nnc3sc(CN4CCCCC4)cn23)c1 was read as ATXN2 expr inh -7%, ATXN viability inconclusive, HepG2 tox -16% and TGFb SMAD3 inh -13%.
`O=C(N/N=C/c1ccc([N+](=O)[O-])o1)c1cc(-c2ccc(-c3ccccc3)cc2)nc2ccccc12` gave HT1080NT lethal inconclusive, HT1080 IDH1KD tx inconclusive, ATXN2 expr inh inconclusive, ATXN viability inconclusive, HepG2 tox -8% and TGFb SMAD3 inh -14%.
CCOC(=O)N/N=C/c1ccc(N(CC)CC)cc1O was read as HT1080NT lethal inconclusive, HT1080 IDH1KD tx 9.2µM*, ATXN2 expr inh 15%, ATXN viability inactive, HepG2 tox -3% and TGFb SMAD3 inh -2%.
Cc1cccc(CN2C(=O)[C@H]3Cc4c([nH]c5ccccc45)C(C)(C)N3C2=O)c1 was read as ATXN2 expr inh inconclusive, ATXN viability inconclusive, HepG2 tox -28% and TGFb SMAD3 inh 11µM*.
For C[C@@H]1CN([C@H](C)CO)S(=O)(=O)c2ccc(Br)cc2O[C@@H]1CN(C)C(=O)Nc1ccc(C(F)(F)F)cc1 the results were HT1080NT lethal inconclusive, HT1080 IDH1KD tx inconclusive, ATXN2 expr inh inconclusive, ATXN viability 22µM*, HepG2 tox -39% and TGFb SMAD3 inh inconclusive.
COc1ccc(CCNC2CCC(c3ccccc3)CC2)cc1 (stereo not given) was read as HT1080NT lethal 18µM*, HT1080 IDH1KD tx inconclusive, ATXN2 expr inh -15%, ATXN viability inactive, HepG2 tox -18% and TGFb SMAD3 inh 8%.
C=CCNc1nc(NCCOc2ccccc2Cl)c2sc(-c3ccccc3)cc2n1 was read as HT1080NT lethal 18µM*, HT1080 IDH1KD tx inconclusive, ATXN2 expr inh inconclusive, ATXN viability inconclusive, HepG2 tox -53% and TGFb SMAD3 inh inconclusive.
Screening O=C(Cn1cccc1C(=O)c1ccccc1)NCCCN1CCOCC1 returned HT1080NT lethal 21%, HT1080 IDH1KD tx 21%, ATXN2 expr inh 0%, ATXN viability inactive, HepG2 tox -14% and TGFb SMAD3 inh 2%.
For c1ccc2c(c1)sc[n+]2CCC1CCCCC1 the results were HepG2 tox -81% and TGFb SMAD3 inh inconclusive.
For CCCCc1ccc(NC(=O)COc2cccc3c(=O)n(C)ccc23)cc1 the results were ATXN2 expr inh inconclusive, ATXN viability inconclusive, HepG2 tox -51% and TGFb SMAD3 inh 8.9µM*.
COc1cc(-c2cc(C)c3cccc(OC)c3n2)cc2c1OCCN(C(=O)Cn1nc(C)cc1C)C2 was read as ATXN viability inactive.
For COc1ccccc1C=NNc1ccc([N+](=O)[O-])cn1 the results were HT1080NT lethal -1%, HT1080 IDH1KD tx 6%, ATXN2 expr inh -2%, ATXN viability inactive, HepG2 tox -3% and TGFb SMAD3 inh 26%.
`COc1ccc(-c2noc(-c3ccc(N4CCN(C)CC4)c([N+](=O)[O-])c3)n2)cc1OC` gave ATXN2 expr inh 0%, ATXN viability inconclusive, HepG2 tox 11µM* and TGFb SMAD3 inh inconclusive.
For O=C1N/C(=N\N=C\c2cccs2)SC1Cc1ccc(Cl)cc1 (stereo not given) the results were HT1080NT lethal 18µM*, HT1080 IDH1KD tx 23µM*, ATXN2 expr inh -13%, ATXN viability inactive, HepG2 tox -26% and TGFb SMAD3 inh -19%.
